# From PubChem BioAssay AID1487 (National Center for Advancing Translational Sciences (NCATS), 2009)
# Screen size: about 200,000 compounds; about 25 (0.01%) were called active. Not shown: some 23% with an inconclusive outcome. The sample holds actives, similar compounds and a random draw of the others, so the mix is not that of the screen. Values without a mark were called inactive. Calls come from the whole dose curve; as a rule, active = well fitted inhibition curve with a large enough effect in the signal ratio, with a control signal flat (not every such curve was filed as active); inconclusive = small, poorly fitted or top-dose-only effect, or effect the other way, or a change in a side signal; inactive = flat fitted curve, though single readings scatter; the % refers to the signal ratio.
# Test: qHTS Assay for Modulators of Lamin A Splicing
# Conditions: HeLa LMNA splicing GFP/RFP minigene ratio, 48 h; series mostly up to 46 µM; ratio change, negative = inhibition: at the top concentration
# Source text: NCGC Assay Overview: Hutchinson-Gilford Progeria Syndrome (HGPS) is a pediatric premature aging disease caused by a spontaneous mutation in the lamin A/C (LMNA) gene. The mutation activates a cryptic splice site in the LMNA pre-mRNA which results in production of a pre-lamin A protein that cannot be processed properly. The mutant protein accumulates in the nucleus and negatively affects numerous cellular functions. Correction of the splicing defect in HGPS patient cells using a targeted oligonucleotide (exo11) leads to reversal of the cellular disease phenotypes. To identify small molecule modulators of aberrant LMNA splicing, a homogenous assay was constructed in HeLa cells that used a GFP containing minigene to report on correction of aberrant splicing in lamin A and a RFP (DsRed2) to report on cell viability, uniformity and nonspecific effects on the assay signal. This assay was adapted to laser-scanning microplate cytometry (Acumen, TTP Labtech) where miniaturization of the assay to a 1,536-well plate format was possible. References: Bowen, W. P.; Wylie, P. G. Application of Laser-Scanning Fluorescence Microplate Cytometry in High Content Screening. Assay Drug Dev Technol 2006;4:209-221. Scaffidi P, Misteli T. Reversal of the cellular phenotype in the premature aging disease Hutchinson-Gilford progeria syndrome. Nat.
# NCGC Assay Protocol Summary: Reagents/Controls: Stable clones expressing DsRed2 and lamin A-EGFP were generated by Cell and Molecular Technologies in S3 HeLa cells. HeLa cells were prepared for the assay when they were 70-90% confluent. The cells were counted and resuspended in Opti-MEM I (no phenol red; Gibco), 2% FBS, 1% penicillin/ streptomycin (Gibco) at concentration of 120 cells/uL concentration. The suspension was passed through a Falcon basket filter with pore size 40um (Beckton Dickson). Control titrations: column […] 1536-well plate contained a sixteen point titration (1:2 dilutions) in duplicate of ancitabine (Sigma: A8598) beginning at 40 uM final concentration. Column 2 contained a sixteen point titration (1:2 dilutions) of cycloheximide beginning at 1.4 mM final concentration. Column 3 contained ancitabine at 40 uM and column 4 contained was the vehicle control (0.5% DMSO final concentration). Assay Steps: 5 uL of HeLa cells were plated in Aurora LoBase black clear bottom (cyclic-olefin polymer) 1536-well plates at a final density of 600 cells/well. Controls and library compounds were added with a 1536-well pin array using the Kalypsys pin-tool. The plates were then incubated for 48 hrs in a cell-culture incubator (37 °C; 5% CO2, 98% humidity). Following incubation the plates were read on the Acumen Explorer using the 488 nm laser. Data was collected on objects between 10 and 100 um in size. Cell objects were defined by a 15 um width x 10 um depth filter. The ratio of the total object intensity in PMT1 (500-530 nm emission; GFP) over PMT3 (575-640 nm emission; RFP) was calculated for analysis. Keywords: NIH Roadmap, MLSCN, MLI, MLSMR, qHTS, NCGC, lamin A, Progeria, RNA splicing.
# % is set by controls: 0 for no effect and ±100 for the full control effect; potency is the fitted concentration of half-maximal effect.
SMILES,"ratio change, negative = inhibition",Potency
Cc1ccc2c(c1)C1CN(C)CCC1N2C(=S)Nc1ccc(OC(F)F)cc1 (configuration not stated),-22.6%,–
CC12CN(NC(=O)c3ccc(Cl)cc3)C3(C#N)CC1CCC23C (configuration not stated),15.3%,–
OC(COc1ccc(CN2CCSCC2)cc1)CN1CCCCC1 (configuration not stated),13.6%,–
O=C(C1COc2ccccc2O1)N(Cc1cccnc1)c1nc2c(F)cc(F)cc2s1 (configuration not stated),-5.27%,–
COc1ccc(Sc2nc(-c3ccccc3)ncc2OC)cc1,15.7%,–
CCOc1cc(C(=O)Nc2nnc3n2CCS3)cc(OCC)c1OCC,-0.322%,–
O=C(Nc1ccc2nc(SCC(=O)N3CCc4ccccc43)sc2c1)c1ccccc1F,3.72%,–
O=C(Nc1ccc2nc(SCCOc3ccccc3Cl)sc2c1)c1ccco1,1.78%,–
O=C(CCC(=O)N1CCCC1)Nc1ccc([N+](=O)[O-])cc1,3.87%,–
O=C(NC(=S)Nc1cccc(-c2ccc(CO)o2)c1)c1cccs1,-2.34%,–
Cc1ccc(S(=O)(=O)NC(=O)N2CCCN(Cc3ccc(F)cc3)CC2)cc1,-2.61%,–
Cc1nc([N+](=O)[O-])cn1CC(=O)Nc1ccc2c(c1)OCO2,-9.08%,–
COc1ccc(SCc2cc(=O)c3ccc(C)c(C)c3[nH]2)cc1,-9.07%,–
CC1CN(/C=C/C(=O)C(F)(F)F)CC(C)O1 (configuration not stated),-0.822%,–
CC(C)(C)NC(=O)COC(=O)c1cc(Cl)ccc1[N+](=O)[O-],-6.76%,–
COCCN(C(=O)c1ccccc1F)c1c(N)n(Cc2ccccc2)c(=O)[nH]c1=O,-12.5%,–
COc1cccc(N(Cc2nnc3n2CCCCC3)C(=O)Nc2ccccc2F)c1,-6.23%,–
Cc1cnc(C(=O)OCC(=O)N2CCc3ccccc32)cn1,1.94% [at 9.22 µM],–
Cc1ccc(C(c2nnnn2C(C)(C)C)N2CCc3ccccc3C2)cc1 (configuration not stated),-3.87% [at 46.1 µM],–
COc1ccc(CCNC(=O)c2ccc(CSCc3ccc(C)cc3)o2)cc1OC,-5.92%,–
COc1cc2c(C(=O)N3CCN(C)CC3)c(CSc3ccccc3)n(C)c2cc1Br,-21.8%,–
Cc1ccccc1N1C(=O)C(Oc2ccc(Cl)cc2)C1CNCC1CCCO1 (configuration not stated),5.13%,–
CCOC(=O)c1cccc(NC(=O)c2cc(S(=O)(=O)N3CCCC(C)C3)cn2C)c1 (configuration not stated),-2.92%,–
CCc1ccc(NC(=O)c2nn(-c3ccc(C)cc3)c(=O)n(C)c2=O)cc1,-1.99%,–
Cc1ccc(-n2nc(C)c3c(C)cc(=O)n(CC(=O)Nc4ccc(C(C)C)cc4)c32)cc1,-0.422%,–
Cc1ccc(C)c(-n2ccnc2SCC(N)=O)c1,7.68%,–

SMILES,"ratio change, negative = inhibition",Potency
Cc1cccc(NC(=O)c2ccc(F)c(S(=O)(=O)N(C)C3CCCCC3)c2)c1,-4.34%,–
C=CCn1c(CNC(=O)c2ccco2)nnc1SCC(=O)c1ccc(OC)cc1,17.7%,–
COc1cccc(CNC(=O)C2CCN(S(=O)(=O)c3ccc4c(ccn4C)c3)CC2)c1,-12.3%,–
COc1cccc(N2CCN(C(=O)CCCCCn3c(=O)[nH]c4ccccc4c3=O)CC2)c1,-15.3%,–
Cc1ccc(C)c(-n2nnnc2SCC(=O)c2c(N)n(C)c(=O)n(C)c2=O)c1,-17.5% [at 9.22 µM],–
O=C(Nc1nnc(S(=O)(=O)N2CCOCC2)s1)c1cccc(Br)c1,13.8%,–
CC(C)(C)n1nnnc1C(c1ccc2ncccc2c1)N1CCSCC1 (configuration not stated),–,6.31 µM (active)
COc1ccc(S(=O)(=O)NCC2CCCN(C(=O)c3occc3C)C2)cc1 (configuration not stated),5.38%,–
Cc1ccc(S(=O)(=O)CC(=O)Nc2c(C)n(C)n(-c3ccccc3)c2=O)cc1,8.54%,–
CC(C)CCN(C(=O)Nc1ccc(Cl)c(Cl)c1)C(C)c1cccs1 (configuration not stated),-17.5%,–
COc1ccccc1CNC(=O)c1ccccc1NC(=O)c1nsc2ccccc12,6.29%,–
CCc1nnc2c3ccccc3nc(N3CCN(c4ccc(C)cc4C)CC3)n12,-13.9%,–
Cc1ccc(CSc2nc3cccnc3n2Cc2ccc(C(=O)NC3CC3)cc2)cc1,11%,–
Cc1ccc(C)c(N2CCN(S(=O)(=O)c3ccc4c(c3)C(C(C)C)C(=O)N4)CC2)c1 (configuration not stated),-10.7%,–
Cc1nccn1CCCNC(=O)CC1C(=O)NCCN1Cc1ccc(Cl)c(F)c1 (configuration not stated),-1.13%,–
Cc1csc(CN(C)C(=O)CC2C(=O)NCCN2CC(C)(C)C)n1 (configuration not stated),12.3%,–
COc1ccc(NS(=O)(=O)c2ccc(O)c(C(=O)OCC(=O)NC3CCCCC3)c2)cc1,-10.8%,–
Cc1ccsc1C1C(C#N)=C(N)OC2=C1C(=O)CC(C)(C)C2 (configuration not stated),3.22% [at 9.22 µM],–
COc1ccc(Br)cc1/C=N/Nc1ccc(Cl)c(C(=O)O)c1,-12.6%,–
CC(=O)c1sc(NC(=O)C2=NN(c3ccccc3)C(=O)CC2)nc1C,-12.7%,–
O=C(N/N=C\c1cc(Br)c(Br)o1)C1COc2ccccc2O1 (configuration not stated),-2.64%,–
Cc1ccccc1-n1nc(SCC(=O)O)sc1=S,-1.17%,–
N#C/C(=C(\O)C(F)(F)F)c1nnc2n1CCCCC2,-13.7%,–
O=[N+]([O-])c1cc([N+](=O)[O-])c2cccnc2c1O,1.6%,–
Fc1ccccc1N=C1Nc2cccc3cccc1c23,-7.4%,–
CC(=O)N1CCCc2ccc(NS(=O)(=O)c3ccc(F)cc3F)cc21,6.09%,–

SMILES,"ratio change, negative = inhibition",Potency
COc1ccc(NC(=O)c2ccccc2CC[N+](=O)[O-])cc1,-5.14%,–
O=C(Nc1ccccc1F)C(c1ccccc1)N1Cc2ccccc2C1=O (configuration not stated),18.7%,–
CCOC(=O)c1cnc2[nH]c3ccccc3n2c1=O,4.43%,–
CCOc1ccccc1N1CCN(C(=O)COc2ccc3c(C)cc(=O)oc3c2)CC1,-7.5%,–
COc1cccc(NC(=O)CS(=O)(=O)c2cn(CC(=O)N3CCOCC3)c3ccccc23)c1,10.8% [at 9.22 µM],–
COCC(C)NCc1cc(Br)ccc1OC (configuration not stated),3.32%,–
COc1cccc(NC(=S)N(Cc2ccc(C)cc2)Cc2ccccn2)c1,-5.44%,–
CCOC(=O)c1c(SCC(=O)Nc2cccc(C)c2C)nc(=O)[nH]c1C,-5.72%,–
COc1cccc(NC(=O)C(=O)NCC(c2ccc3c(c2)OCO3)N2CCN(C)CC2)c1 (configuration not stated),2.28%,–
O=C(CCSCc1cccc(F)c1)NCc1ccccc1,30.8%,–
O=Cc1ccc(Oc2cccc(C(F)(F)F)c2)nc1,11.1%,–
CC(=O)NCC(=O)N1CCCC(C(=O)c2ccc3c4c(cccc24)CC3)C1 (configuration not stated),9.21%,–
CC(=O)c1ccc(NC(=O)CSc2c(C(C)C)cnc3c2c(=O)n(C)c(=O)n3C)cc1,-2.64%,–
CCc1ccc(NS(=O)(=O)c2ccc3[nH]cc(C(=O)NCCc4cccc(C)c4)c(=O)c3c2)cc1,-2.18%,–
CC1CCC(NS(=O)(=O)c2ccc3c(c2)n(C)c(=O)c(=O)n3C)CC1 (configuration not stated),6.05% [at 46.1 µM],–
COc1cccc(C(O)Cc2nc3ccccc3n2C)c1OC (configuration not stated),-1.35%,–
Cc1ccc(/C([O-])=C(/C(=S)NCc2ccco2)[n+]2ccccc2)cc1[N+](=O)[O-],1.77%,–
O=C(Nc1ccc(Br)cn1)c1ccc([N+](=O)[O-])cc1Cl,7.76%,–
Cc1ccccc1C(=O)Nc1ccc(N2CCCCCC2)cc1,7.32%,–
Cn1sc(=O)c2cc(S(=O)(=O)NC3CC3)ccc21,–,11.2 µM (active)
Cc1ccc(COc2ccc(C(=O)NN)cc2)cc1,-2.54%,–
CC(C(=O)N=Nc1c(O)n(C)c2ccc(Br)cc12)n1cnc2ccccc2c1=O (configuration not stated),-4.31%,–
CN1CCN(/N=C2/C(=O)Nc3ccc([N+](=O)[O-])cc32)CC1,0.722%,–
CC1CCCCN1CCCNC(=O)Cn1ncc2c([nH]c3ccccc32)c1=O (configuration not stated),14.4%,–
N#Cc1c(NC(=O)C2CC(Cl)=CCC2C(=O)O)sc2c1CCCCC2 (configuration not stated),0.744%,–
Cc1ccc(C2CC(c3cccc(NS(C)(=O)=O)c3)=NN2S(C)(=O)=O)cc1 (configuration not stated),-2.59% [at 9.22 µM],–

SMILES,"ratio change, negative = inhibition",Potency
O=C1CCC/C(=N\NC(=O)NC2CCCCC2)C1,-17.2%,–
COc1ccc(C(=O)OCC(=O)NCC2CCCO2)cc1[N+](=O)[O-] (configuration not stated),-12.3%,–
COc1ccc(NC(=O)CSc2nnc(-c3ccccc3F)n2C2CC2)cc1S(N)(=O)=O,-17.5%,–
COC(=O)C(C)NC(=O)COc1ccc2ccccc2c1 (configuration not stated),4.35%,–
COc1ccc(CNC(=O)C2=Cc3cccc(OC)c3OC2)cc1OC,-0.906%,–
OCC1(CCOc2ccccc2)CCN(Cc2cn[nH]c2-c2ccccc2)CC1,19.2%,–
CSc1nc2c(c(=O)[nH]1)C(c1cccc(Cl)c1Cl)CC(=O)N2 (configuration not stated),-8.67% [at 9.22 µM],–
Cc1cc(C)c2c(NC(=O)C3CC3)nn(C)c2n1,2.71%,–
O=C(NCCc1ccccc1)c1cnc2sc(N3CCCC3)nn2c1=O,15.1%,–
COC(=O)CSc1ncnc2c1cnn2-c1ccc(C)cc1C,0.727%,–
CNc1nc2c(C)cccn2c(=O)c1C=Nc1ccc(OC)cc1,-17.3%,–
Cc1cccc(N2CCN(C(=O)CCSCc3ccccc3F)CC2)c1C,-21.7%,–
O=C(NCCCN1CCOCC1)c1ccccc1NS(=O)(=O)c1ccc(F)cc1,-16%,–
O=C(Nc1nnc(-c2ccco2)o1)c1ccc(S(=O)(=O)N2CCOCC2)cc1,16.1% [at 9.22 µM],–
C/C(Cn1nnc2ccccc21)=N\OC(=O)c1cc(F)c(F)cc1Cl,0.235%,–
CCN1CCN(CCCNC(=O)c2ccc3c(c2)sc2nc(-c4ccc(OC)cc4)cn23)CC1,20.5%,–
COc1cc(/C=C/C(=O)OCC(=O)N2CCOCC2)ccc1OCC#N,-0.73%,–
CC(C)(C)n1nnnc1C(c1ccc(Cl)cc1)N1CCSCC1 (configuration not stated),-14% [at 46.1 µM],–
COc1ccc(Cc2n[nH]c(=S)n2NC(=O)Nc2ccc(C)cc2)cc1,21.5%,–
CCOc1ccccc1/C=N/NC(=O)CNC(=O)COc1ccccc1,19.6%,–
Cc1ccccc1CN1C(=O)c2ccccc2Sc2ccc(C(=O)NCCCN3CCOCC3)cc21,-5.48%,–
Cc1ccccc1Nc1nc(N)nc(CSc2nnc3ccccn23)n1,5.76%,–
COc1cccc(CN(C)CC(=O)Nc2ccccc2C(=O)Nc2ccccc2)c1,-9.51%,–
Cc1onc(-c2ccccc2)c1C(=O)Nc1ccccc1C#N,9.17% [at 46.1 µM],–
